For part of these data: Potency and affinity values are given separately.

Common to all, as to set-up: scale not given: direction of the effect not stated beside the values
The target in assay [1] is Protein translocase subunit SecA (Escherichia coli (strain K12)) (UniProt P10408). The assay can be described thus: Assay to Identify E. coli SecA ATPase Inhibitors. It counts as functional. Conditions: 30 µM.
Assay [2] deals with T1, Ubiquitin-activating enzyme e1, putative (Leishmania donovani (strain BPK282A1)) (UniProt E9BSI1).
T1 sequence (whole entry): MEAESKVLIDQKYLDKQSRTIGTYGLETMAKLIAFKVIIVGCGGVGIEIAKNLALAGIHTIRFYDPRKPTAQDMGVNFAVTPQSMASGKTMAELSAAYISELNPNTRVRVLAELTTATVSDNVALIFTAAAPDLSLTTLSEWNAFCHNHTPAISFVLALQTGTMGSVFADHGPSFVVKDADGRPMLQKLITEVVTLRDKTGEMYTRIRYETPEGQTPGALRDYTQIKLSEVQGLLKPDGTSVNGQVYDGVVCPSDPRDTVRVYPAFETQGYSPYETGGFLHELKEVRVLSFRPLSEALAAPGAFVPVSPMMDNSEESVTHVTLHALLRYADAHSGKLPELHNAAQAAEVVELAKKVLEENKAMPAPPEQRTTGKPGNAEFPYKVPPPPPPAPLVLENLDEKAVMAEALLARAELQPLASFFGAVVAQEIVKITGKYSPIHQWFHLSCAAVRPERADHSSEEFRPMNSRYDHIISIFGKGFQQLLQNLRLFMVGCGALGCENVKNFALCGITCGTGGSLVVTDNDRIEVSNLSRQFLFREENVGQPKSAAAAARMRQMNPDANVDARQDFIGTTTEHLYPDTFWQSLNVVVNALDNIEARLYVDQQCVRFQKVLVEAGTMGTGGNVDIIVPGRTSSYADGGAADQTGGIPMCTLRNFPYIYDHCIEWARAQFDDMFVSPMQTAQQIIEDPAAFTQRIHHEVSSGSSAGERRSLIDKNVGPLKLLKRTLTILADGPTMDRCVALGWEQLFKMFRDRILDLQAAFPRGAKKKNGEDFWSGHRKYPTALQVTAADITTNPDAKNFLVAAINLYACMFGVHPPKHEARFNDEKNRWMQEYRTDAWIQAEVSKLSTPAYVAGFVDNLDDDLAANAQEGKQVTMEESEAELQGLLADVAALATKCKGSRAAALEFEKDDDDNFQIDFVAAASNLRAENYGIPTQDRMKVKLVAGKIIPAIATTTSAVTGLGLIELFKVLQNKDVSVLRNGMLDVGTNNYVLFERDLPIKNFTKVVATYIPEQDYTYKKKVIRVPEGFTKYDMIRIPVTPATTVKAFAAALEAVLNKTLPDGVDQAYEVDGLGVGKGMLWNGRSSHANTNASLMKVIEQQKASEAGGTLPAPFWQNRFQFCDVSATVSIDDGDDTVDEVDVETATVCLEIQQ
The assay can be described thus: Leishmania donovani Ubiquitin Activating Enzyme (LdE1). Conditions: 30 µM. In kind it is functional.

In assay [3] the target is Sialic acid-binding Ig-like lectin 9 (Homo sapiens) (UniProt Q9Y336). In words: Hs-Siglec9 ALPHAscreen SOP 20170721. Conditions: 10 µM.
Sequence of Sialic acid-binding Ig-like lectin 9 (Homo sapiens) (Q9Y336 whole entry): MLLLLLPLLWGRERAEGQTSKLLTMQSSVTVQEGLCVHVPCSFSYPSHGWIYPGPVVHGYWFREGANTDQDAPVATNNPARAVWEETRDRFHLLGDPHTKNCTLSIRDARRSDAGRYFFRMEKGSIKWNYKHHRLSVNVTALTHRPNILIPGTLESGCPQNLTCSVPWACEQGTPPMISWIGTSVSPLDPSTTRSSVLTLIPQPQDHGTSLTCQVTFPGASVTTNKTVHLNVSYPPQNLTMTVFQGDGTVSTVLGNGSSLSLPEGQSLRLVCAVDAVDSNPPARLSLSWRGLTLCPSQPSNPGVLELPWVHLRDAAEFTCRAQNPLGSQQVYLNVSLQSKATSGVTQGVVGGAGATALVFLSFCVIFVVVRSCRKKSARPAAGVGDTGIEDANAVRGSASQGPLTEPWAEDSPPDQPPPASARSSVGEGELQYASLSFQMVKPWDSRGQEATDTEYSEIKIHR
For assay [4], the system named is Trypanosoma cruzi. In words: Trypanosoma cruzi phosphomannomutase and mannose-1-phosphate guanylyltransferase assay. Conditions: 10 µM. In kind it is functional.
Assay [5] has as its target T2, Arginase-2, mitochondrial (Homo sapiens) (UniProt P78540).
T2 sequence (whole entry): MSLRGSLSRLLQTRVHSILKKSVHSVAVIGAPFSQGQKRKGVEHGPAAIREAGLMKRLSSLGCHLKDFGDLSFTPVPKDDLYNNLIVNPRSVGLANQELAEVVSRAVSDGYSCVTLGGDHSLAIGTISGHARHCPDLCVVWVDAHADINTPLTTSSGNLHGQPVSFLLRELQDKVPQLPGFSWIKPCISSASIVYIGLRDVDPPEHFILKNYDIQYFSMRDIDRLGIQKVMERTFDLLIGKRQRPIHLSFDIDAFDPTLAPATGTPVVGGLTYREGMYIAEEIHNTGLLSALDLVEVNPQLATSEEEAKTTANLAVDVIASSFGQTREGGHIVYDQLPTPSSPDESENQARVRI
In words: in vitro enzyme assay to detect the production of urea directly proportional to the activity of Arginase II. Further: in the data most compounds retested in dose-response had high values. It counts as functional. The following applies: 33.3 µM.

Assay [6] deals with T3, Proteasome subunit beta (Trypanosoma cruzi) (UniProt O96673).
T3 sequence (whole entry): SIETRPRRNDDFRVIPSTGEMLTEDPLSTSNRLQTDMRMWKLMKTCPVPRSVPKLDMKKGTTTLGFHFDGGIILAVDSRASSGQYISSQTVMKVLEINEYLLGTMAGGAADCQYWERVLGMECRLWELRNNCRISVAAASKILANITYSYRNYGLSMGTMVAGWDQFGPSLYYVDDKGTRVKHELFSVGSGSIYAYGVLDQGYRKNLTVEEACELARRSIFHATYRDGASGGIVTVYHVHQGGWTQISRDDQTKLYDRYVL
The assay can be described thus: Trypanosoma cruzi proteasome chymotrypsin-like activity (TcProtChymo) assay. Further: in the data most compounds retested in dose-response had high values. It counts as functional. Conditions: 9.37 µM.

The species entered for assay [7] is Homo sapiens. The assay can be described thus: To identify inhibition of the IFN signalling (Jak-Stat) pathway via expression of an eGFP reporter gene under the control of an IFN-stimulated response element (ISRE) containing MxA promoter. Conditions: 30 µM. It counts as functional. In general terms: In a reporter assay the amount or activity of a reporter protein is the signal.

The target in assay [8] is T4, Tyrosyl-tRNA synthetase, putative (Trypanosoma cruzi (strain CL Brener)) (UniProt Q4DSP6).
T4 sequence (whole entry): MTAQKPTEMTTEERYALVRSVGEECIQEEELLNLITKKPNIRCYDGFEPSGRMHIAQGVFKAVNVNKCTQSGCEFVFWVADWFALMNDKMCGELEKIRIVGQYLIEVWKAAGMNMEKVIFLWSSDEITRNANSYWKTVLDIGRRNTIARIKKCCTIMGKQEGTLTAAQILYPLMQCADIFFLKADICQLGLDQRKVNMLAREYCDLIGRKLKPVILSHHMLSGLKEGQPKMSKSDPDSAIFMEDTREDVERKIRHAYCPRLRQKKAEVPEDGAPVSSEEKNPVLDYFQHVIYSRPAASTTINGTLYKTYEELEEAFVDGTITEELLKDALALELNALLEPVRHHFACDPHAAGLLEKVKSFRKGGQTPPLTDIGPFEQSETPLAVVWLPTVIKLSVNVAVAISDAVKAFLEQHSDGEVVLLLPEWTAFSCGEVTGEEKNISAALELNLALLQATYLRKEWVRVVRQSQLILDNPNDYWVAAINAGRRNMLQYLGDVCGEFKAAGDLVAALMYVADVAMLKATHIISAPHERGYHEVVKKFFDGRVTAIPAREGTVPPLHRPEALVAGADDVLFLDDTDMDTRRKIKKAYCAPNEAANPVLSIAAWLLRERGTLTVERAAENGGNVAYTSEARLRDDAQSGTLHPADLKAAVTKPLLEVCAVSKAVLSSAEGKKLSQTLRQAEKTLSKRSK
The assay can be described thus: Trypanosoma cruzi tyrosyl tRNA synthetase (TcYRS) _High Tyrosine SOP. Further: in the data most compounds retested in dose-response had high values. It counts as functional. The following applies: 30 µM.

For assay [9], the target named is T4, Tyrosyl-tRNA synthetase, putative (Trypanosoma cruzi (strain CL Brener)). In words: Trypanosoma cruzi tyrosyl tRNA synthetase (TcYRS) SOP. It counts as functional. Conditions: 30 µM.
The target in assay [10] is Chromo domain-containing protein 1 (Saccharomyces cerevisiae (strain ATCC 204508 / S288c) (Baker's yeast)) (UniProt P32657). In words: ScCHD-1 Enzyme Inhibition Assay. Further: in the data most compounds retested in dose-response had high values. In kind it is functional. Conditions: 30 µM.
Sequence of Chromo domain-containing protein 1 (Saccharomyces cerevisiae (strain ATCC 204508 / S288c) (Baker's yeast)) (P32657 whole entry, the tested form may be a part): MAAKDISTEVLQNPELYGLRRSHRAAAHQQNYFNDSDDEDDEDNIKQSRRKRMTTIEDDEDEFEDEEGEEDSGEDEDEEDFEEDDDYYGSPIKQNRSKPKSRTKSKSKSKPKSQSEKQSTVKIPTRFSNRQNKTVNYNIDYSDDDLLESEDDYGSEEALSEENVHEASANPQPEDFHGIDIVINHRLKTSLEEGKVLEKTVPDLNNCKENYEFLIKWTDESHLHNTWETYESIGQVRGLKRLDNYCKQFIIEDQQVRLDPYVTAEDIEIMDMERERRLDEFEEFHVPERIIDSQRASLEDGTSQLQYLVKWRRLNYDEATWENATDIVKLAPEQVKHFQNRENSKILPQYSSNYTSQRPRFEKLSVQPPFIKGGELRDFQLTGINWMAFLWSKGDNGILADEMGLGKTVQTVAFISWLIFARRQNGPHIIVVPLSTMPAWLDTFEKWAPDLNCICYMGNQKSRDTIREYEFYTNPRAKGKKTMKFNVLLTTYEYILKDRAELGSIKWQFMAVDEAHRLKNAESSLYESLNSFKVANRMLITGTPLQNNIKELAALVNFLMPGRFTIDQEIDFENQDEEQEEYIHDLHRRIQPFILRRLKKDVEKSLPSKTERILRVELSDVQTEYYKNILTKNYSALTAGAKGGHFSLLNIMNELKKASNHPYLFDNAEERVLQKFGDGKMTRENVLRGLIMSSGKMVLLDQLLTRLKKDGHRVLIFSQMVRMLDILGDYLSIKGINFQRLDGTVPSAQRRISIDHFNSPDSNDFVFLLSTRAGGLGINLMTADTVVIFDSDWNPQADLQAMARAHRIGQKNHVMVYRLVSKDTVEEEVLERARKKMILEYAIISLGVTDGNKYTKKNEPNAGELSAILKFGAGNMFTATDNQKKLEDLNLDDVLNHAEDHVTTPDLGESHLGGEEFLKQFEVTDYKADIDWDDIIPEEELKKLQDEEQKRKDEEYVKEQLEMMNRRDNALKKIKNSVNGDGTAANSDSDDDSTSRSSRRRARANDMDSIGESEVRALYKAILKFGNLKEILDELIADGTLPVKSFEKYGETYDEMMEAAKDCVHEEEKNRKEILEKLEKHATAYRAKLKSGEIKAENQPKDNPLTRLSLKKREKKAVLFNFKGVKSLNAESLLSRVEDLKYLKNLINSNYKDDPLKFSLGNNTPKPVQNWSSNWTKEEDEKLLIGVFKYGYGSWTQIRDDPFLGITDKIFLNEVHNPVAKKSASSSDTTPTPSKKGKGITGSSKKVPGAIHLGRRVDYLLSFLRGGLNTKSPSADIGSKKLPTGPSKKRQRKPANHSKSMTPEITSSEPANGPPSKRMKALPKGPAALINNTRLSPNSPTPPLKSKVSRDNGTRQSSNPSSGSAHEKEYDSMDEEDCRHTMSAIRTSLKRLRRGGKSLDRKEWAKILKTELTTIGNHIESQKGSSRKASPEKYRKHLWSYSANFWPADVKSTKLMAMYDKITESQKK

Sequence of Protein translocase subunit SecA (Escherichia coli (strain K12)) (P10408 whole entry): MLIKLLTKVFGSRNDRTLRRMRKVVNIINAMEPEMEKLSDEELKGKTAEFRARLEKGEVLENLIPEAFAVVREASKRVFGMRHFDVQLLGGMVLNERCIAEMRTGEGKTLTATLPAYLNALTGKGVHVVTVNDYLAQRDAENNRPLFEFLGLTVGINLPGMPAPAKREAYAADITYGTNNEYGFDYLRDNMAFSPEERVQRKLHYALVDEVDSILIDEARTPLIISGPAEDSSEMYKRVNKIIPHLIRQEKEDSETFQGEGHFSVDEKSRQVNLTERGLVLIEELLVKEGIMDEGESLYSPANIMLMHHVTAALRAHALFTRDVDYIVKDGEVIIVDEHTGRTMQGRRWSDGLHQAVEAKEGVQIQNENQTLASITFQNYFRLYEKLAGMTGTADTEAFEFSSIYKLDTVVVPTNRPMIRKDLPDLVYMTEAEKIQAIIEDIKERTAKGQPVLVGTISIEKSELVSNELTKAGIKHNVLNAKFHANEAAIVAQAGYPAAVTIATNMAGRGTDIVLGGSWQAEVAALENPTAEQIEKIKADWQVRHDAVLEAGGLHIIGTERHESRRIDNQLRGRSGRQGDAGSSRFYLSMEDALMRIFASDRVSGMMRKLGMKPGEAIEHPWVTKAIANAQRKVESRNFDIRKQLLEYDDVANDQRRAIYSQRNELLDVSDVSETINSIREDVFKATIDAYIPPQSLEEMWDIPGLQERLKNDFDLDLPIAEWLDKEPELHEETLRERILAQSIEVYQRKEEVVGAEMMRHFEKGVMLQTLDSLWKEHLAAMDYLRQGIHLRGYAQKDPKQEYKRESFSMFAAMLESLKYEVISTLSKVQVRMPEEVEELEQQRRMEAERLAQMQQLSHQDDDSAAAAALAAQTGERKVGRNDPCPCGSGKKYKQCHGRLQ

Consider `CC(C)c1nccn1-c1cccc(C2CCCN(C3CCCC3)C2)n1` (stereo not given), for which the Percent Effect is -2.48% in [1]; 6.67% in [2]; 3.65% in assay [3]; 0.197% in [4]; 0.885% in assay [5]; 15.6% in assay [6]. Moreover, the Percent Effect in assay [7] was 2.2%; in assay [8], 6.35%; in assay [9] it was 17.5%; in [10] it was -23.6%.

For `CCc1nc(CN2CCCN(C(=O)c3cn[nH]c3CC)CC2)cs1`, the Percent Effect is 0.744% in assay [1]; 17.9% in assay [2]; -17.5% in assay [3]; -0.282% in assay [4]; -6.97% in assay [5]; 10.2% in [6]. The Percent Effect is -6.8% in assay [7], 6.22% in assay [8], 13.2% in [9] and -6.17% in [10].

`CC(C)n1ccnc1CN1CCCN(C(=O)c2cccnc2O)CC1`: the Percent Effect was -4.65% in assay [1]; 15.4% in assay [2]; -20.6% in [3]; 5.54% in [4]; 1.64% in assay [5]; 14.9% in assay [6]. For the same compound, the Percent Effect in [7] was -7.69%; in assay [8], 10.1%; in assay [9] it was 22.9%; in assay [10], -5.81%.

Regarding `Cc1cccnc1C(=O)N1CCCC(c2[nH]ncc2S(C)(=O)=O)C1` (stereo not given), the Percent Effect is -0.892% in assay [1]; 4% in assay [2]; 0.0565% in [3]; -4.54% in [4]; 3.1% in [5]; 0.985% in assay [6]. Moreover, the Percent Effect was 20% in [7], 5.29% in assay [8], 7.5% in assay [9] and -20.1% in [10].

Take `O=C(CCN1CCCN(c2nccs2)CC1)NCC1CCCCC1`: the Percent Effect was -2.39% in assay [1]; 5.33% in assay [2]; 1.99% in assay [3]; -3.61% in assay [4]; 0% in assay [5]; 9.41% in [6]. The Percent Effect in assay [7] was 3.1%; in [8], 6.84%; in assay [9], 7.69%; in assay [10] it was -5.72%.

As to `CCC(NC(=O)CC(F)(F)F)c1ccccc1OCC(=O)N1CCCC1` (stereo not given), the Percent Effect in assay [1] is -0.84%; in assay [2], 15.4%; in assay [3], -4.51%; in [4] it was -0.845%; in assay [5], 0%; in assay [6], 13.4%. Also, the Percent Effect was -7.93% in assay [7], 7.18% in assay [8], 20.5% in assay [9] and -2.48% in assay [10].

Consider `CN1CCOC(CNC(=O)CCCOCCc2ccccc2)C1` (stereo not given), for which the Percent Effect in assay [1] was -3.33%; in assay [2], 17.9%; in [3], -5.99%; in assay [4], 9.86%; in assay [5], 3.28%; in assay [6], 9.13%. In addition, the Percent Effect in [7] is 19.5%; in assay [8], 4.31%; in assay [9] it was 22.9%; in [10] it was -6.94%.

With `CN(C)Cc1ccc(C2CCCCN2C(=O)c2cccc(CO)n2)cc1` (stereo not given), the Percent Effect in assay [1] is -5.85%; in assay [2], 13.5%; in assay [3], 26.3%; in assay [4], 9.8%; in [5], 23.4%; in [6], 9.25%. Also, the Percent Effect stood at 8.84% in assay [7], 6.92% in assay [8], 14.6% in assay [9] and 80.3% in assay [10].

On to `CCC1c2ccsc2CCN1C(=O)NCc1ccccn1` (stereo not given), for which the Percent Effect in assay [1] is -3.49%; in assay [2], 20.5%; in assay [3] it was -10.3%; in assay [4], 4.6%; in [5], 4.1%; in assay [6], 10.2%. Also, the Percent Effect in assay [7] is 10.8%; in assay [8], 5.26%; in assay [9], 22.9%; in assay [10], -7.76%.

For the compound `c1ccc(C(OCCNC2CCc3ncnn3C2)c2ccccc2)cc1` (stereo not given), the Percent Effect in [1] is -5.97%; in assay [2], 10.4%; in [3] it was 5.43%; in [4], 5.41%; in assay [5] it was -4.3%; in [6], 0.526%. Moreover, the Percent Effect is -3.8% in [7], 0.98% in [8], 18.8% in [9] and -13.3% in assay [10].

As for `CC(C)c1nn(C)c(N2CCOCC2)c1CNCCS(C)(=O)=O`, the Percent Effect in assay [1] was -1.81%; in [2], 0%; in [3] it was 0.36%; in [4], 1.22%; in [5], 4.92%; in assay [6] it was -0.427%. Further, the Percent Effect was -17% in [7], 0.478% in assay [8], 1.21% in [9] and 1.65% in [10].

In the case of `O=C(Cn1cc(-c2ccccc2)ncc1=O)Nc1nnc[nH]1`, the Percent Effect is -1.82% in assay [1]; 8.11% in assay [2]; 4.37% in assay [3]; 2.42% in [4]; 8.74% in assay [5]; 20.4% in [6]. The Percent Effect was -1.74% in [7], 6.92% in assay [8], 19.5% in [9] and 83.7% in assay [10].

For the origin of these results see ChEMBL document CHEMBL3988442, “University of Dundee, Small-Polar-MMV Screening Library” (2021).
